Shown are actives, neighbours in structure and some others; about 8.9% of the full set was active somewhere.
ALDH1A1 block = qHTS Assay for Inhibitors of Aldehyde Dehydrogenase 1 (ALDH1A1) | Aldehyde dehydrogenase 1A1 (Homo sapiens), P00352 | Purified ALDH1A1, NADH fluorescence, propionaldehyde substrate | Potency, µM (highest dose often 75.3 µM), hits mostly inhibitors | 220,000 tested, 7.3% active | AID 1030, 2008; active means well fitted inhibition curve with a large enough effect, not every such curve was filed as active; inconclusive means small, poorly fitted or top-dose-only effect, or another doubt; inactive means no such curve, though single readings can be large or run the other way
HPGD block = qHTS Assay for Inhibitors of HPGD (15-Hydroxyprostaglandin Dehydrogenase); 150,000 tested, 4.3% active; Potency, µM, hits mostly inhibitors; purified HPGD, NADH fluorescence kinetic, PGE2 substrate; 15-hydroxyprostaglandin dehydrogenase [NAD(+)] (Homo sapiens), P15428; active means well fitted inhibition curve with a large enough effect, not every such curve was filed as active; inconclusive means small, poorly fitted or top-dose-only effect, or another doubt; inactive means no such curve, though single readings can be large or run the other way
Target sequence (P15428 whole entry, looked up): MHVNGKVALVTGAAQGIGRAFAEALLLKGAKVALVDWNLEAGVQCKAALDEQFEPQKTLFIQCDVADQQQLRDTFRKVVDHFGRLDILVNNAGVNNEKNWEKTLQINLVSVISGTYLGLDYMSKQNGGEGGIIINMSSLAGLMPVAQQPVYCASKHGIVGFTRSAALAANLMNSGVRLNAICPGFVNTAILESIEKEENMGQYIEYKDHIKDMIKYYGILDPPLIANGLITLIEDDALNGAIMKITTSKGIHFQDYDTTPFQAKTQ
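20 nM HPGD preincubated 15 min at room temperature with compound in 50 mM Tris-HCl pH 8, 0.01% Tween 20. Started with 1 mM NAD+ and 30 uM prostaglandin E2; NADH fluorescence (360/450 nm) read 5 times over 30-s intervals, last minus first.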
IMPase Li cell = qHTS Assay for Identifying the Cell-Membrane Permeable IMPase Inhibitors: Potentiation with Lithium; 210,000 tested, 0.35% active; Potency, µM (top dose mostly 59.4 µM), hits mostly inhibitors; AID 1457, 2008; CHO-M1 cells, IP1 TR-FRET (IP-One), carbachol + lithium;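 further: IP1 builds up when IMPase is blocked and the TR-FRET signal falls; nearly all actives have a fitted effect of over 50% in size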
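CHO cells stably expressing M1 receptor (2000/well) were cultured 16–30 h, then exposed to compounds with a small lithium addition for 30 min at 37C. IP1 was measured by TR-FRET competition; AC50 from Hill fits.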
ALOX12 inhib = qHTS Assay for Inhibitors of 12-hLO (12-human lipoxygenase); Polyunsaturated fatty acid lipoxygenase ALOX12 (Homo sapiens), P18054; purified 12-hLO, xylenol orange hydroperoxide absorbance; 150,000 tested, 0.12% active; Potency, µM (top dose mostly 57.1 µM), hits mostly inhibitors; AID 1452, 2008; further: nearly all actives have a fitted effect of over 55% in size
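Purified human 12hLO (150 nM final) was preincubated with compounds for 15 min at room temperature in 25 mM Hepes pH 7.0, 0.01% Triton X-100, then reacted with 40 uM arachidonic acid for 30 min. Hydroperoxide was detected with ferrous iron/xylenol orange.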
NPSR antag = qHTS Assay for Antagonists of the Neuropeptide S Receptor: cAMP Signal Transduction. Q6W5P4. Potency, µM (top dose mostly 38.3 µM), most hits filed as inhibitors. CHO-NPSR cells, cAMP TR-FRET, antagonist mode. 220,000 tested, 1% active. AID 1461, 2008; further: nearly all actives have a fitted effect of over 50% in size
IMPase inh = qHTS Assay for Identifying the Cell-Membrane Permeable IMPase Inhibitors | CHO-M1 cells, IP1 accumulation, HTRF TR-FRET ratio | AID 901, 2007 | 120,000 tested, under 10 active | inhibition (IP1 accumulation), % at 46.1 µM | Inositol monophosphatase 1 (Rattus norvegicus), P97697; active means well fitted curve in the direction sought with a large enough effect in the signal ratio, not every such curve was filed as active; inconclusive means small, poorly fitted or top-dose-only effect, or a change in a side signal; inactive means no such curve, though single readings can be large or run the other way; the % refers to the signal ratio;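 further: cells stimulated with carbachol in lithium chloride buffer; higher means more IMPase inhibition seen as more IP1 and lower FRET ratio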
Target sequence (P97697 whole entry, looked up): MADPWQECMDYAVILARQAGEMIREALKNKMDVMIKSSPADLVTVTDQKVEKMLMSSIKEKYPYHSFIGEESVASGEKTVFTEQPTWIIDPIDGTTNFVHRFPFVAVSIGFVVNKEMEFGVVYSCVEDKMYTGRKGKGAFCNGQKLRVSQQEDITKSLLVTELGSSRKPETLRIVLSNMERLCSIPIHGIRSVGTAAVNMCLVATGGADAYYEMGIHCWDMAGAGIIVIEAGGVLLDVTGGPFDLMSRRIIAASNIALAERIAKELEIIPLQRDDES
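Elevated IP1 in lysates lowers TR-FRET signal (665/620 ratio and 620 channel reported). Cells were CHO-M1, given carbachol (50 uM as added) plus 50mM LiCl, pH 7.4, 30 min, 37C; compounds titrated up to 46 uM; AC50 by Hill equation.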
Numbers stand for hits; . = inactive; ? = inconclusive; / = not tested or not shown; [ ] = remark or other dose. Unless noted, the call rests on the fitted dose curve; in most records, active means well fitted curve in the direction sought with a large enough effect; inconclusive means small, poorly fitted or top-dose-only effect, or another doubt; inactive means no such curve, though single readings can be large; an effect the other way counts as inactive or inconclusive.

SMILES	ALDH1A1 block	HPGD block	IMPase Li cell	ALOX12 inhib	NPSR antag	IMPase inh
CCOC(=O)c1c(C)oc2c(CC(=O)c3ccccc3)c(Cl)c(O)c(O)c12	.	7.1µM	.	.	.	/
O=C(COc1ccccc1)NCC(=O)Nc1cccc2ccccc12	.	.	.	.	.	.
CCOc1ccc(N=C2NC(=O)S/C2=C\c2ccc(N(C)C)cc2)cc1	.	.	.	.	.	.
CC1CCN(c2nc(Cl)nc(Nc3ccc([N+](=O)[O-])cc3)n2)CC1	15.8µM	.	.	.	.	/
CN(C)c1ccc(-c2cccc(C3CC=CC4C3C(=O)N(Cc3ccccc3)C4c3ccc4ccccc4c3)c2)cc1 (stereo unspecified)	/	/	/	/	.	/
O=C(N1CCCCC1)N1CCN(c2ccc(Cl)cc2)CC1	7.94µM	?	.	.	.	.
CCCCS/C(=C(/C#N)C(N)=O)c1cc2c([nH]1)CCCC2	14µM	?	.	?	.	.
FC(F)(F)c1cccc(NC(=S)NCc2ccccn2)c1	?	.	.	.	.	/
Cc1ccc2cn[nH]c2c1NC(=S)NC(=O)c1ccccc1	?	.	.	.	.	.
Cc1ccc(NCc2cccnc2)c(Br)c1	.	.	.	.	.	/
CCOc1ccccc1-n1nnnc1SCC(=O)NC(=O)Nc1ccc2c(c1)OCCO2	13µM	.	.	.	?	.
Cc1noc(NS(=O)(=O)c2ccc(NC(=O)COc3ccccc3)cc2)c1C	.	.	.	.	.	?
COc1ccc(NC(=O)c2ccc(Br)o2)cc1	.	.	.	.[0.00818 µM]	.	/
O=C(COC(=O)C1(c2ccc(F)cc2)CCCC1)N1CCN(C(=O)c2ccco2)CC1	20µM	.	.	.	.	.
C=CCc1ccccc1OCC(O)CNC (stereo unspecified)	22µM	.	.	.	.	.
O=C(NCCN1CCc2ccccc2C1)C1CC(=O)N(C2CCCC2)C1 (stereo unspecified)	35.5µM	?	.	.	.	.
Cc1nn(-c2ccc(Cl)cc2)c2sc(C(=O)c3c(N)n(C)c(=O)n(C)c3=O)cc12	?	?	12.6µM	.	.	.
CCOC(=O)C1CCCN(c2ncnc3c2cnn3-c2ccc(Cl)cc2)C1 (stereo unspecified)	?	?	.	.	.	.
CCn1c(SCC(=O)Nc2ccc3c(c2)c2ccccc2n3CC)nnc1-c1cnccn1	.	.	.	.	.	.
C/C=C/C(=O)Nc1cccc(C(F)(F)F)c1	.	.	.	.	.	.
CCOc1ccc(/C(O)=C2/C(=O)C(=O)N(CCOCCO)C2c2cccnc2)cc1 (stereo unspecified)	.	.	11µM	.	?	?
C/C(=N\NC(=O)c1cccc(S(=O)(=O)Nc2cccc(Cl)c2)c1)c1cccs1	?	/	/	.	.	.
Cn1c(=O)c(-c2cccs2)nc2cnc(OCc3ccccc3)nc21	?	/	.	/	/	/
O=C(CNC(=O)/C(=C\c1ccc(Br)cc1)NC(=O)c1ccccc1)OCc1ccccc1	.	.	.	.	.	.
CC1(C)CC(=O)C=C(Nc2ccccn2)C1	8.91µM	.	.	.	.	.
SMILES	ALDH1A1 block	HPGD block	IMPase Li cell	ALOX12 inhib	NPSR antag	IMPase inh
O/N=C1\CCCC\C1=C/c1ccccc1	.	4.47µM	.	.	.	/
CS(=O)(=O)N1CCc2cc(-c3csc(NC(=O)Cc4cccs4)n3)ccc21	13µM	.	.	.	?	.
CCOc1cc(/C=C2/C(=O)ON=C2C)ccc1OCc1ccccc1	.	/	.	/	.	/
CC(C)Nc1ncnc2ccc(Br)cc12	.	.	.	.	.	/
Nc1ccccc1C(=O)/C=C\c1ccc2c(c1)OCO2	.[13.5 µM]	/	/	/	/	/
CCN(CC)CC(=O)NCc1cc(-c2ccc(OC)cc2)no1	.	1.26µM	.	.	.	.
COC(=O)c1cc(C(=O)OC)cc(N2C(=O)CC(Sc3nc(C)cc(C)n3)C2=O)c1 (stereo unspecified)	12.6µM	.	.	.	.	.
O=C(OCn1ncc(Cl)c(Cl)c1=O)c1ccc(F)cc1	1.1µM	.	.	.	?	.
Cc1ccc(-c2cc(Cc3ccc(F)cc3)c(=O)[nH]n2)cc1	/	/	/	/	.	/
COc1ccc2cc(C(c3nnnn3Cc3ccccc3)N3CCCCCC3)c(=O)[nH]c2c1 (stereo unspecified)	14µM	.	.	.	?	?
Brc1ccc(C=Nc2ccc(Nc3ccccc3)cc2)s1	?	.	.	?	.	.
COc1ccc(CN2CCN(C(=O)c3ccco3)CC2)cc1OC	20µM	/	.	/	.	/
COc1ccc(C(=O)NCC2CCCO2)cc1 (stereo unspecified)	.	13µM	.	.	.	/
CN(C)CC(O)COc1cc2ccccc2cc1C(=O)N1CCCCC1 (stereo unspecified)	.	28µM	.	.	.	.
Cc1ccccc1-n1nnnc1SCC(C)C	1.12µM	/	.	/	.	/
Cc1ccc(S(=O)(=O)Nc2cccc3ncccc23)s1	13µM	28µM	.	.	2µM	.
CCN(CC)CCOC(=O)C1(C2CCCCC2)CCCCC1	.	.	.	.	?	.
Cc1[nH]c2ccccc2c1C(=O)CSc1ccccn1	?	/	.	/	.	/
CC1(C)CC(=O)C=C(NCc2cccs2)C1	.	.	.	.	.	.
O=S(=O)(c1ccccc1)N1CCN(C(=S)NCc2ccccc2)CC1	?	/	.	/	.	/
O=C(NCc1cccs1)c1csc2c1CCCCC2	?	22µM	.	.	.	.
COc1ccc(S(=O)(=O)N(C)CC(=O)N2CCC(C(N)=O)CC2)cc1	.	.	.	.	.	.
CC1(C)Cc2ccccc2/C(=C/C(=O)N2CCCCCC2)N1	?	.	.	.	7.94µM	.

Bioassay records as filed in PubChem.
